± gives the standard deviation of the averaged measurements.
Tests used:
DLD1 [1] = test: cell viability (CellTiter-Glo) relative to plate median (fraction of plate median); higher = more viable cells; settings: 5 µM; treatment time 24 h; reporter: 7TFP
In short: (§1)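 Stable lentiviral TCF/Wnt firefly luciferase reporters (7TFP or TCF4/Wnt) were present in the colorectal cancer cell lines used. These cells received library compounds at a final 5 µM for 24 h, and parallel plates were read for firefly luciferase or CellTiterGlo luminescence. Each well was normalised to the plate median, and the value reported is the mean of two independent replicates.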

HCT116 = test: as above; settings: 5 µM; treatment time 24 h; reporter: TCF4/Wnt
In short: as §1

SW480 [2] = test: as above; settings: 5 µM; treatment time 24 h; reporter: 7TFP
In short: as §1

DLD1 [3] = test: TCF/Wnt firefly luciferase reporter signal relative to plate median (fraction of plate median); higher = higher Wnt reporter signal; settings: 5 µM; treatment time 24 h; reporter: 7TFP
In short: as §1

SW480 [4] = test: as above; settings: 5 µM; treatment time 24 h; reporter: 7TFP
In short: as §1

Compound	cell viability (DLD1 [1])	cell viability (HCT116)	cell viability (SW480 [2])	TCF/Wnt firefly luciferase reporter signal (DLD1 [3])	TCF/Wnt firefly luciferase reporter signal (SW480 [4])
N[C@@H]1C[C@H]1c1ccccc1.N[C@H]1C[C@@H]1c1ccccc1	1.02 ± 0.059	0.959 ± 0.0042	0.956 ± 0.033	1.05 ± 0.17	0.892 ± 0.12
CC(=O)NC1CCSC1=O (stereo not given)	1.03 ± 0.055	1.01 ± 0.019	1.03 ± 0.028	1.02 ± 0.12	0.902 ± 0.12
C[C@]12CC[C@H]3[C@@H](CC[C@]4(O)C[C@@H](O)CC[C@]34C=O)[C@@]1(O)CC[C@@H]2C1=CC(=O)OC1	0.579 ± 0.021	0.502 ± 0.12	0.746 ± 0.046	0.226 ± 0.12	0.58 ± 0.054
CNC(C)[C@H](O)c1ccccc1 (stereo not given in full)	0.976 ± 0.063	0.917 ± 0.0099	1.02 ± 0.03	0.978 ± 0.2	1 ± 0.095
CCC12C=CCN3CC[C@@]4(c5ccc(OC)cc5N(C)[C@H]4[C@@](O)(C(=O)OC)[C@@H]1OC(C)=O)[C@@H]32 (stereo not given in full)	0.975 ± 0.035	0.953 ± 0.025	0.9915 ± 0.0021	0.857 ± 0.042	0.821 ± 0.021

Source: the supplement of paper PMC6522484
